This is part of a sample that, as a whole, favours compounds with a hit. Of some 83,000 tested, about 20% had one in any assay.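 Negative percent growth values reflect cell death: -40 means 40% of the cells present at the start died, and -100 means all died.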 Values without a mark were called inactive. Active and inactive are the calls of the source. How the source made its calls: active means growth percent below 10; inactive means the rest.
Experiments:
Assay in all cases: NCI-60 one-dose screen, 48 h (100 = growth as untreated, 0 = no growth, -100 = all killed)
SR leukemia = settings: 10 µM unless noted
RPMI-8226 leukemia = settings: 10 µM unless noted
OVCAR-8 ovarian = settings: 10 µM unless noted
OVCAR-5 ovarian = settings: 10 µM unless noted
OVCAR-4 ovarian = settings: 10 µM
SK-OV-3 ovarian = settings: 10 µM unless noted
IGROV1 ovarian = settings: 10 µM unless noted
OVCAR-3 ovarian = settings: 10 µM unless noted
HS 578T breast = settings: 10 µM unless noted
NCI/ADR-RES ovarian = settings: 10 µM unless noted
T-47D breast = settings: 10 µM unless noted
MDA-MB-435 melanoma = settings: 10 µM unless noted
SW-620 colon = settings: 10 µM unless noted
MCF7 breast = settings: 10 µM unless noted
HCT-116 colon = settings: 10 µM unless noted
HCC-2998 colon = settings: 10 µM unless noted
KM12 colon = settings: 10 µM unless noted
BT-549 breast = settings: 10 µM unless noted

| Structure (SMILES) | growth (SR leukemia) | growth (RPMI-8226 leukemia) | growth (OVCAR-8 ovarian) | growth (OVCAR-5 ovarian) [%] | growth (OVCAR-4 ovarian) | growth (SK-OV-3 ovarian) | growth (IGROV1 ovarian) [%] | growth (OVCAR-3 ovarian) | growth (HS 578T breast) [%] | growth (NCI/ADR-RES ovarian) | growth (T-47D breast) | growth (MDA-MB-435 melanoma) | growth (SW-620 colon) | growth (MCF7 breast) | growth (HCT-116 colon) | growth (HCC-2998 colon) [%] | growth (KM12 colon) [%] | growth (BT-549 breast) |
| --- | --- | --- | --- | --- | --- | --- | --- | --- | --- | --- | --- | --- | --- | --- | --- | --- | --- | --- |
| CC1Cc2c(Cl)ncnc2N(C)c2ccc(Cl)cc21 (configuration not stated) | 6.35% (active) | -3.81% (active) | 8.59% (active) | 39.8 | 7.91% (active) | 12% | 30.5 | 9.74% (active) | 23.4 | 13.1% | 2.19% (active) | 3.3% (active) | 6.73% (active) | 7.64% (active) | 7.96% (active) | 36.9 | 10.1 |  |
| O=C(CCN1CCCCC1)c1ccc2ccccc2c1 | 103% | 77.5% | 99.9% | 117 | 114% | 105% | 104 | 98.6% | 104 | 109% | 91% | 110% | 107% |  | 103% | 109 | 102 |  |
| O=C(Nc1cccc(F)c1)c1cc(=O)[nH]c2cc(Br)ccc12 | 21.8% | 76.1% | 71.8% | 63.3 | 70.6% | 51.8% | 40.5 | 23.5% | 52.4 | 53.2% | 48.1% | -21.8% (active) | 27.7% | 17.6% | 19.1% | 65 | 21.5 |  |
| COc1cc(OC)cc(C(=O)Nc2cc(-c3cccnc3)nc(NCCCN3CCOCC3)n2)c1 | 57.9% | 79.1% | 91.8% | 100 | 117% | 93.9% | 97.4 | 105% | 69 | 95.4% | 72.8% | 102% | 99.9% |  | 89.2% | 123 | 104 |  |
| O=C1NC(=O)C(Cc2ccccc2)(Cc2ccccc2)N1 | 104% | 91% | 104% | 110 | 91.2% | 98.1% | 115 | 98.9% | 111 | 101% |  | 96.4% | 101% | 96.2% | 90.9% | 104 |  | 90.4% |
| Nc1nc(Nc2ccccc2)c2ncn(Cc3ccc4c(c3)OCO4)c2n1 | 13.6% | 30.6% | 55.1% | 71.5 | 66.9% | 51.2% | 64.2 | 24.1% | 42.8 | 9.58% (active) | 33.8% | -23.4% (active) | 23.1% | 21.3% | 35.2% | 71 | 26.2 |  |
| O=C(CSc1nc2ccc([N+](=O)[O-])cc2[nH]1)Nc1ccc(F)c(Cl)c1 | 5.97% (active) | -22.3% (active) | 15.5% | 50.9 | 2.64% (active) | 21.4% | 36.1 | 16.5% | 20.3 | 22.4% |  | 15.5% | 26.4% | 9.25% (active) | 7.89% (active) | 32.9 | 19.9 | -0.0932% (active) |
| CCN(CC)c1ccc(/C=C/c2ccc3cc(C)ccc3[n+]2CC)cc1 | -17.6% (active) | -8.91% (active) | 2.3% (active) | 26.8 | 21.2% | -11.6% (active) | 26.5 | 14.9% | 46.5 | 45.7% |  | -33.3% (active) | 17.6% | 3.46% (active) | 7.53% (active) | 16.5 |  | 1.38% (active) |
| O=C(O)c1cn(C2CC2)c2cc(N3CCN(Cc4cc(Cl)ccc4O)CC3)c(F)cc2c1=O | 0.849% (active) | 41.8% | 58.2% | 89.4 | 72.3% | 71% | 44.8 | 81.2% | 74.1 | 72.7% | 67.4% |  | 83.6% |  | 72.3% | 82.4 | 62.5 |  |

Reference: PubChem BioAssay (NCI)
